Bioassay records deposited in PubChem BioAssay by National Center for Advancing Translational Sciences (NCATS).
Only some compounds are listed: those with a hit (about 10% of all), similar ones and a draw of the others.
ALOX12 inhib – blocks human 12-lipoxygenase activity; P18054; purified 12-hLO, xylenol orange hydroperoxide absorbance; Potency, µM (titrated, usually from 57.1 µM), usual class: inhibitors; 150,000 compounds, 0.12% hits; active means well fitted inhibition curve with a large enough effect; inconclusive means small, poorly fitted or top-dose-only effect; further: nearly all actives have a fitted effect of over 55% in size
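Lipoxygenase turnover measured by absorbance at 573 and 405 nm after Fe-XO development. Human 12hLO 150 nM, arachidonate 40 uM, pH 7.0 Hepes buffer with detergent; 15 min compound preincubation, 30 min reaction.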
ALDH1A1 inh – ALDH1A1 (human) enzyme inhibition; P00352; AID 1030; Potency, µM (series often up to 75.3 µM), most hits filed as inhibitors; Purified ALDH1A1, NADH fluorescence, propionaldehyde substrate; 220,000 compounds, 7.3% hits
Target sequence (P00352 whole entry, looked up): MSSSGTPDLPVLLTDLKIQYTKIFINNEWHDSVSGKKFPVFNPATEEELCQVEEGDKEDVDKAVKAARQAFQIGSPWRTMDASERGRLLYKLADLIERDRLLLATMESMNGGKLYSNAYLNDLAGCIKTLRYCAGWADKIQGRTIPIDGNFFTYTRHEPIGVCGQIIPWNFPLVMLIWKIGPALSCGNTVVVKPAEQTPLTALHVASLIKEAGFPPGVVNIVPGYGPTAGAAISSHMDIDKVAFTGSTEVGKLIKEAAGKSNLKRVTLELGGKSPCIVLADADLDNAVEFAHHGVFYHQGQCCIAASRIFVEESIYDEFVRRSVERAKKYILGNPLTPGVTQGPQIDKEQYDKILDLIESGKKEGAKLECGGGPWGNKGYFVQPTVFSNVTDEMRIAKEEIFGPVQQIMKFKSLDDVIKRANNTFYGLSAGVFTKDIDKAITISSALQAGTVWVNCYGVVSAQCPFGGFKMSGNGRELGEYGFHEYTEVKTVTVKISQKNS
LMNA splice mod – LMNA splicing modulation; AID 1487; 200,000 compounds, 0.01% hits; HeLa LMNA splicing GFP/RFP minigene ratio, 48 h; Potency, µM (doses to about 46.1 µM), usual class: inhibitors; active means well fitted inhibition curve with a large enough effect in the signal ratio, with a control signal flat, not every such curve was filed as active; inconclusive means small, poorly fitted or top-dose-only effect, or effect the other way, or a change in a side signal; the % refers to the signal ratio
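Read-out is the ratio of GFP to DsRed2 object intensity, acquired by 488 nm laser-scanning cytometry on HeLa lamin A-EGFP minigene reporter cells. Compound incubation 48 hrs at 37 °C in Opti-MEM with 2% FBS; DMSO 0.5% final.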
HPGD block – inhibitors of human 15-hydroxyprostaglandin dehydrogenase (HPGD). P15428. purified HPGD, NADH fluorescence kinetic, PGE2 substrate. Potency, µM, usual class: inhibitors. 150,000 compounds, 4.3% hits. AID 894
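NADH formation kinetics: reaction with 30 uM PGE2 and 1 mM NAD+ (final), 20 nM enzyme, Tris-HCl pH 8 with Tween 20, after 15 min compound preincubation at room temperature. Fluorescence change, last versus first of five reads.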
PNC inhibitor – blocks assembly of the perinucleolar compartment. 140,000 compounds, 3.1% hits. activity change (PNC), negative = inhibition, % at 10 µM. PC3M PTB-GFP, PNC prevalence imaging, 16 h; hits give low values;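 active means readout at or below -70, meaning at least 70% loss of cells showing the perinucleolar compartment, a nuclear body marking cancer cells; inconclusive means readout between -30 and a set limit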
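PC3M cells stably expressing PTB-GFP, 750–1000 cells/well, treated 16 h at 37 °C with compound (23 nl of library stock), in duplicate. After paraformaldehyde fixation and Hoechst stain, imaged at 20x; PNC prevalence scored by image analysis.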
Each line names hits and unclear results; the compound was inactive in the other large screens. Unless noted, the call rests on the fitted dose curve; in most records, active means well fitted inhibition curve with a large enough effect (not every such curve was filed as active); inconclusive means small, poorly fitted or top-dose-only effect, or another doubt; inactive means no such curve, though single readings can be large or run the other way.

COc1ccc(CC(=O)Nc2nnc3n2CCS3)cc1	none (no result: ALOX12 inhib, ALDH1A1 inh, HPGD block, PNC inhibitor)
CCOC(=O)c1cnc2ccc(OCC)cc2c1N1CCN(c2ccccc2OC)CC1	ALDH1A1 inh inconclusive, LMNA splice mod inconclusive
O=C(Cn1ncc2c([nH]c3ccccc32)c1=O)NCc1cccc(Cl)c1	none (no result: ALOX12 inhib, ALDH1A1 inh, HPGD block, PNC inhibitor)
Cn1cc(C(=O)NC2C3CC4CC(C3)CC2C4)cn1 (stereo unspecified)	none
CC(/C=N/NC(=O)CSc1nc2ccccc2n1C)=C\c1ccco1	ALDH1A1 inh 13µM, LMNA splice mod inconclusive
O=C(NCc1cccc(F)c1)C1CCN(C(=O)c2sccc2-n2cccc2)CC1	ALDH1A1 inh 5µM (no result: ALOX12 inhib, LMNA splice mod, HPGD block, PNC inhibitor)
O=C1C2C3C=CC(C2C(=O)N1C1CCCCC1)C1C2C(=O)N(C4CCCCC4)C(=O)C2C31 (stereo unspecified)	ALDH1A1 inh 1.4µM
CC1CCCN(C(=O)COc2ccc(Nc3ccccc3)cc2)C1 (stereo unspecified)	ALDH1A1 inh 28µM (no result: ALOX12 inhib, HPGD block, PNC inhibitor)
O=C(CSC1=Nc2ccccc2N=C(c2ccc(F)cc2)C1)NCc1ccccc1	none (no result: ALOX12 inhib, ALDH1A1 inh, HPGD block, PNC inhibitor)
CCOc1ccc2[nH]c(=O)c(CN(CCO)C(c3nnnn3C3CCCCC3)C(C)C)cc2c1 (stereo unspecified)	ALDH1A1 inh 13µM
CC(Oc1ccccc1)C(=O)Nc1nnc2n1CCS2 (stereo unspecified)	none (no result: ALOX12 inhib, ALDH1A1 inh, HPGD block, PNC inhibitor)
CC(=O)OC1CC[C@@]2(C)C(CC[C@@]3(C)C2CC=C2C4CC(C)(C)CC[C@]4(C(=O)O)CC[C@@]23C)C1(C)C (stereo partly specified)	none (no result: LMNA splice mod, PNC inhibitor)
O=C(NC1CCCCC1)c1nc2c(nnn2Cc2ccccc2Cl)c(=O)[nH]1	ALDH1A1 inh inconclusive, HPGD block 4.5µM, PNC inhibitor inconclusive
CCCCC/C=C\C[C@@H](O)/C=C/C=C/C=C/[C@@H](O)CCCC(=O)O	none (no result: LMNA splice mod, PNC inhibitor)
O=C(NCc1ccccc1)C1CCN(S(=O)(=O)c2cc([N+](=O)[O-])ccc2Cl)CC1	ALDH1A1 inh 25µM
CC1CCc2nc3ccc(S(=O)(=O)N4CCC(C(=O)NC5CCCC5)CC4)cc3c(C(=O)O)c2C1 (stereo unspecified)	ALDH1A1 inh 39.8µM
CC(C)(C)c1nnc2sc(SCC(=O)c3ccccc3)nn2c1=O	ALDH1A1 inh inconclusive, LMNA splice mod inconclusive
O=[N+]([O-])c1ccc(N2CCCC2)cc1N1CCCC1	ALDH1A1 inh 14µM
COc1ccc(OC)c(NC(=O)CSc2nnc(CNc3ccc(F)cc3)o2)c1	LMNA splice mod inconclusive
Oc1ccc2c(c1)OCO2	none (no result: LMNA splice mod, PNC inhibitor)
Cc1cc(=O)n(CC(=O)NC(C)c2ccccc2)c2c1c(C)nn2C (stereo unspecified)	none (no result: ALOX12 inhib, ALDH1A1 inh, HPGD block, PNC inhibitor)
O=C(Cn1nc(-c2ccc(F)cc2)ccc1=O)Nc1ccc(C(=O)NC2CC2)cc1	HPGD block 28µM
C=CCOC(=O)C1=C(C)NC(SC)=C(C#N)C1c1cccs1 (stereo unspecified)	ALDH1A1 inh inconclusive
CCOc1cc(NC(=S)Nc2ccccc2OC)c(OCC)cc1NC(=O)c1ccccc1C	ALOX12 inhib inconclusive, ALDH1A1 inh inconclusive, HPGD block inconclusive, PNC inhibitor -109
COC(=O)C1=C(C(=O)OC)[C@@H]2N(C)c3ccc(OC)cc3[C@@]23C[C@@H](C(=O)OC)N(S(=O)(=O)c2ccc(Br)cc2)C3=N1	none (no result: PNC inhibitor)
CCc1nnc(NS(=O)(=O)c2ccc(NC(=S)NC(=O)c3ccc(Br)cc3)cc2)s1	ALOX12 inhib inconclusive, HPGD block 14µM
O=C(Nc1c2c(nn1-c1ccc(Cl)cc1)CS(=O)(=O)C2)c1cccc(Cl)c1	none (no result: ALOX12 inhib, ALDH1A1 inh, HPGD block, PNC inhibitor)
CSc1oc(-c2ccccc2)nc1S(=O)(=O)c1ccc(F)cc1	LMNA splice mod inconclusive
CC(C)c1ccc(Nc2ncnc3c2c(-c2ccccc2)cn3-c2ccccc2)cc1	none (no result: ALOX12 inhib, ALDH1A1 inh, HPGD block, PNC inhibitor)
C(/C=C\c1ccccc1)=Nc1ccc2c(c1)Cc1ccccc1-2	ALDH1A1 inh inconclusive (no result: LMNA splice mod, PNC inhibitor)
CCOC(=O)N/N=C1/C[C@@H](O)[C@@H](O)[C@@H]2[C@@H]3C(=O)N(C[C@@H]4CCCO4)C(=O)[C@H]3CC[C@@H]12	none (no result: ALOX12 inhib, LMNA splice mod, HPGD block, PNC inhibitor)
Cc1cc2c(c(=O)o1)C(C1C=CCCC1)C(C#N)=C(N)O2 (stereo unspecified)	ALDH1A1 inh 7.9µM, HPGD block 28µM
CCn1c(SCC(=O)N/N=C/C=C/c2ccco2)nnc1-c1ccc(OC)cc1	HPGD block 32µM, PNC inhibitor inconclusive
Cc1cc(C)n(C(C)CC(=O)Nc2ccc(Cl)cc2C)n1 (stereo unspecified)	none (no result: ALOX12 inhib, ALDH1A1 inh, HPGD block, PNC inhibitor)
COc1ccc(/C=N/NC(=O)c2ccc(N)cc2)cc1Cn1cc([N+](=O)[O-])cn1	none (no result: ALOX12 inhib, HPGD block, PNC inhibitor)
N=C1/C(=C\c2coc3ccc(O)cc3c2=O)C(=O)N=C2SC=CN12	ALDH1A1 inh 16µM (no result: ALOX12 inhib, HPGD block, PNC inhibitor)
COc1ccc(OC)c(NC(=O)c2cc3c(=O)n4cccc(C)c4nc3n2C)c1	none (no result: ALOX12 inhib, ALDH1A1 inh, HPGD block, PNC inhibitor)
